Results: PubChem BioAssay (Tox21)
Inconclusive results are not listed. Calls of active or inactive are those of the source. Unless noted, the call rests on the fitted dose curve; in most records, active means well fitted curve in the direction sought with a large enough effect in the repeat runs; inconclusive means weak or mixed curves; inactive means no such curve, though single readings can be large; an effect the other way counts as inactive or inconclusive.

Assays:
[1] = qHTS RealTime-Glo MT Cell Viability Assay in HEK293 cells - 0 hour (AID 1224880); further: top concentration of the series differs between compounds; nearly all actives have a fitted effect of over 45% in size
In short: (§1)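 Luminescence readout at each listed time point; HEK293, 600 cells/well, RealTime-Glo MT reagent added with cells; compounds pinned (23 nL in DMSO) after 5 h at 37 C; continuous culture at 37 C.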

[2] = A CellTox Green Cytotoxicity Assay to monitor cytotoxicity in HEK293 cells - 32 hour (AID 1224881); further: nearly all actives have a fitted effect of over 40% in size
In short: (§2)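 Read-out: fluorescence of a cell-impermeant cyanine dye staining DNA of dead cells, proportional to cytotoxicity. HEK293, 600 cells/well with reagent, compound (23 nL DMSO) added after 5 h; reads at 0, 8, 16, 24, 32, 40 h.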

[3] = A CellTox Green Cytotoxicity Assay to monitor cytotoxicity in HepG2 cells - 0 hour (AID 1224882); further: nearly all actives have a fitted effect of over 35% in size
In short: (§3)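 HepG2, 600 cells/well premixed w/ CellTox Green; 5 h settle, 37 C/5% CO2; pintool cpd add (DMSO); 37 C, 40 h; fluorescence read at 0, 8, 16, 24, 32, 40 h.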

[4] = A CellTox Green Cytotoxicity Assay to monitor cytotoxicity in HepG2 cells - 32 hour (AID 1224883); further: nearly all actives have a fitted effect of over 50% in size
In short: as §3

[5] = A CellTox Green Cytotoxicity Assay to monitor cytotoxicity in HEK293 cells - 8 hour (AID 1224884); further: nearly all actives have a fitted effect of over 35% in size
In short: as §2

[6] = qHTS RealTime-Glo MT Cell Viability Assay in HepG2 cells - 16 hour (AID 1224885); further: nearly all actives have a fitted effect of over 50% in size
In short: (§4)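 Tox21 10K library screened in qHTS format on HepG2 cells carrying RealTime-Glo reagents. Compounds were added after a 5 h preincubation, and the luminescent signal from continuous culture was measured repeatedly during 40 h treatment.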

[7] = qHTS RealTime-Glo MT Cell Viability Assay in HEK293 cells - 24 hour (AID 1224886); further: nearly all actives have a fitted effect of over 50% in size; further: potency means the concentration at half of the fitted maximal effect; on activity change, negative = cytotoxicity: top concentration of the series differs between compounds
In short: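 Luminescence generated by NanoLuc from substrate produced by living HEK293 cells served as the viability signal. Each value reflects the reading at its stated time point during continuous 40 h compound exposure at 37 C.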

[8] = qHTS RealTime-Glo MT Cell Viability Assay in HEK293 cells - 8 hour (AID 1224887); further: nearly all actives have a fitted effect of over 50% in size; further: potency means the concentration at half of the fitted maximal effect; on activity change, negative = cytotoxicity: top concentration of the series differs between compounds
In short: as §1

[9] = A CellTox Green Cytotoxicity Assay to monitor cytotoxicity in HEK293 cells - 16 hour (AID 1224888); further: nearly all actives have a fitted effect of over 35% in size
In short: as §2

[10] = qHTS RealTime-Glo MT Cell Viability Assay in HepG2 cells - 0 hour (AID 1224889); further: nearly all actives have a fitted effect of over 50% in size
In short: as §4

[11] = A CellTox Green Cytotoxicity Assay to monitor cytotoxicity in HepG2 cells - 8 hour (AID 1224890); further: nearly all actives have a fitted effect of over 45% in size
In short: as §3

[12] = qHTS assay to identify small molecule antagonists of the estrogen receptor alpha (ER-alpha) signaling pathway using the BG1 cell line in the presence of 0.1 nM 17-beta-estradiol - cell viability counter screen (AID 1259241); further: nearly all actives have a fitted effect of over 40% in size
In short: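 VM7Luc4E2 cells (endogenous full-length ER-alpha, 4xERE-luciferase), cultured 5 days in charcoal-stripped serum, exposed to compounds with 0.1 nM 17beta-estradiol (final) for 22 hr at 37C. Viability read in same wells as live-cell protease fluorescence after 30 min.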

[13] = qHTS assay to identify small molecule antagonists of the androgen receptor (AR) signaling pathway using the MDA cell line in the presence of 0.5 nM R1881 - cell viability counter screen (AID 1259242); further: nearly all actives have a fitted effect of over 45% in size
In short: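 Live-cell protease fluorescence, CellTiter-Fluor, 30 min at 37C. Cells: MDA-kb2, 3,000/well, preincubated 5 hr. Compounds plus 0.5 nM R1881 final, 16 hr, 37C, 0% CO2.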

[14] = target: Estrogen receptor (Homo sapiens) (UniProt P03372); experiment: qHTS assay to identify small molecule antagonists of the estrogen receptor alpha (ER-alpha) signaling pathway using the BG1 cell line in the presence of 0.1 nM 17-beta-estradiol (AID 1259244); further: nearly all actives have a fitted effect of over 50% in size
Chain of Estrogen receptor (Homo sapiens) (P03372 whole entry, looked up): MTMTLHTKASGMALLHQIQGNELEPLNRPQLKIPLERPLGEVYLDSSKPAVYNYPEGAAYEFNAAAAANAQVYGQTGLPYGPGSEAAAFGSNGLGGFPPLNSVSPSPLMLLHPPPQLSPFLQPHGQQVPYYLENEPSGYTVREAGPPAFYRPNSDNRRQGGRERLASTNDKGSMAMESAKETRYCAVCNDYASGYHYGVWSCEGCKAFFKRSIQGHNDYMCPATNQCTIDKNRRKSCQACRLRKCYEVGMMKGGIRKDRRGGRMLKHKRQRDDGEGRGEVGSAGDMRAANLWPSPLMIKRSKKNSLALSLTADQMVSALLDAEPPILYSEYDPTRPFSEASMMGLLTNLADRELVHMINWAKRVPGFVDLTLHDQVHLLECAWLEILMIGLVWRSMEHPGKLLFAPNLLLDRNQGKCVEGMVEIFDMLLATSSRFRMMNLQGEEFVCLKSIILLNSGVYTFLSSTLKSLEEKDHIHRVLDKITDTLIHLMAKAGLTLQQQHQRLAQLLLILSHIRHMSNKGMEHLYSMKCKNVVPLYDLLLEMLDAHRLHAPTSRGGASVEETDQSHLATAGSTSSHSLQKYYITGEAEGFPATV
In short: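 Luminescence after ONE-Glo (30 min, room temperature) measured ERE-luciferase activity in VM7Luc4E2 cells treated 22 h with compound and 0.1 nM final 17beta-estradiol as stimulator.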

[15] = qHTS assay to identify small molecule phospholipidosis (PLD) inducers (AID 1259344; active means well fitted curve in the direction sought with a large enough effect; an effect the other way counts as inactive or inconclusive)
In short: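 Accumulated phospholipid, stained red by LipidTOX during 24 h compound treatment of HepG2 cells at 37 C, is quantified from images as pit number and intensity, normalised per cell using Hoechst-stained nuclei.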

[16] = qHTS assay to identify small molecule HDAC inhibitors (AID 1259364);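 further: wild-type HCT-116 cells with endogenous class I/II HDAC activity; top concentration of the series differs between compounds; nearly all actives have a fitted effect of over 45% in size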
In short: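 HCT-116 (wild type), 1,500 cells/well, overnight; compound 2 hr 37C 5% CO2; HDAC-Glo I/II reagent 30 min RT; luminescence readout.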

[17] = qHTS assay to identify small molecule HDAC inhibitors - cell viability counter screen (AID 1259365)
In short: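 Wild-type HCT-116 cells, 1,500/well, cultured overnight, then compound-treated 2 h at 37 C. Viability measured as ATP luminescence with CellTiter-Glo after 30 min at room temperature.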

[18] = target: Androgen receptor (Homo sapiens) (UniProt P10275); experiment: qHTS assay to identify small molecule antagonists of the androgen receptor (AR) signaling pathway using the MDA cell line in the presence of 0.5 nM R1881 (AID 1259243); further: nearly all actives have a fitted effect of over 50% in size
Chain of Androgen receptor (Homo sapiens) (P10275 whole entry, looked up): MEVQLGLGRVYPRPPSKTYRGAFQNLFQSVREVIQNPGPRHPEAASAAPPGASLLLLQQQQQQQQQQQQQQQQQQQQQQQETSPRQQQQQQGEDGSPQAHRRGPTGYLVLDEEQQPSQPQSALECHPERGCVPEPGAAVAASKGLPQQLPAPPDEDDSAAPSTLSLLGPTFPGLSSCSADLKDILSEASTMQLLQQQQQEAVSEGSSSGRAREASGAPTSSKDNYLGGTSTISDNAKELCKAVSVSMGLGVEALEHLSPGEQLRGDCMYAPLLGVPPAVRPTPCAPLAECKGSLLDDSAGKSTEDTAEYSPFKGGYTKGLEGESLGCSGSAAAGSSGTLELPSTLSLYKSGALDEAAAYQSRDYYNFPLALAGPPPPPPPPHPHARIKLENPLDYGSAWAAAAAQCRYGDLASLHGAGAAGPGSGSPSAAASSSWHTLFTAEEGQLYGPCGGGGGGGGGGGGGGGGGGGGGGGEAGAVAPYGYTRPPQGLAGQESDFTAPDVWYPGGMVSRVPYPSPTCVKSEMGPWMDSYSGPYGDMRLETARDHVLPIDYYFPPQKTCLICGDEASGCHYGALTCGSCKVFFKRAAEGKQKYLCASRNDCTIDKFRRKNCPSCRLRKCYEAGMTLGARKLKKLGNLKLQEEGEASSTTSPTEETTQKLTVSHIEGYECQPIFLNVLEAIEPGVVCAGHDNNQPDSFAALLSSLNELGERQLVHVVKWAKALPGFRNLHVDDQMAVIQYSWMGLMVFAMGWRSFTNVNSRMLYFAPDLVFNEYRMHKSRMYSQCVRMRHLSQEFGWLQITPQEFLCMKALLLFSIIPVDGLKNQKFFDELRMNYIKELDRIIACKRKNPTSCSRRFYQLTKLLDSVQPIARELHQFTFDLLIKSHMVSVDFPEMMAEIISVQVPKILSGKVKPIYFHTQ
In short: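 MDA-kb2, MMTV-luc (AR/GR elements); 3,000 cells/well; cpd + 0.5 nM R1881 final; 16 hr 37C, 0% CO2; ONE-Glo 30 min RT; luminescence.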

[19] = qHTS assay to identify small molecule agonists of the sonic hedgehog signaling (Shh) pathway - cell viability counter screen (AID 1259366); further: nearly all actives have a fitted effect of over 50% in size
In short: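 NIH/3T3-derived Gli1-Luc reporter cells, 2,000 per well, received compound after 4 h and were treated about 23 h at 37C. Viability measured in the same wells by CellTiter-Fluor fluorescence after 1 h.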

[20] = qHTS assay to identify small molecule antagonists of the sonic hedgehog signaling (Shh) pathway - cell viability counter screen (AID 1259367); further: nearly all actives have a fitted effect of over 55% in size
In short: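 CellTiter-Fluor signal in conditioned medium-stimulated 3T3 Gli1-Luc cells, 23 hr compound exposure, 37C.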
On the % scale 0 is the no-effect control and ±100 the full control effect.

O=C(O)c1ccccc1Nc1cc(Cl)ccc1C(=O)O
inactive: activity change, negative = cytotoxicity [1] -6.06% [at 15.8 µM] | cytotoxicity increase [2] -11.6% [at 15.8 µM] | cytotoxicity [3] -1.43% [at 15.8 µM] | cytotoxicity increase [4] 20.7% [at 15.8 µM] | cytotoxicity increase [5] -18.6% [at 15.8 µM] | activity change, negative = cytotoxic [6] 0.467% [at 15.8 µM] | activity change, negative = cytotoxicity [7] 7.65% [at 15.8 µM] | activity change, negative = cytotoxicity [8] -4.99% [at 15.8 µM] | activity change [9] -3.78% [at 15.8 µM, stronger effect = higher value] | activity change, negative = cytotoxicity [10] -2.93% [at 15.8 µM] | cytotoxicity increase [11] 7.19% [at 15.8 µM] | activity change, negative = cytotoxicity [12] -25.8% [at 19 µM] | viability change, negative = cytotoxic [13] -0.133% [at 19 µM] | activity change, negative = inhibition [14] -11% [at 19 µM] | PLD induction [15] -4.32% [at 7.66 µM] | activity change, negative = inhibition [16] -1.95% [at 19 µM] | activity change, negative = cytotoxicity [17] -5.17% [at 19 µM]

COC(C)CCO (stereo not drawn)
inactive: outcome [1] | Potency [2] | Potency [3] | Potency [4] | Potency [5] | outcome [6] | Potency [7] | Potency [8] | Potency [9] | Potency [10] | Potency [11] | Potency [12] | outcome [13] | Potency [18] | Potency [16] | outcome [17] | Potency [19] | Potency [20]

CCOC(=O)C(Br)c1ccccc1 (stereo not drawn)
inactive: outcome [1] | Potency [2] | Potency [3] | Potency [4] | Potency [5] | outcome [6] | Potency [7] | Potency [8] | Potency [9] | Potency [10] | Potency [11] | Potency [12] | outcome [13] | Potency [14] | Potency [16] | outcome [17] | Potency [19] | Potency [20]

O=C(C(Cl)Cl)N1CCOC12CCCCC2
inactive: outcome [1] | Potency [2] | Potency [3] | Potency [4] | Potency [5] | outcome [6] | Potency [7] | Potency [8] | Potency [9] | Potency [10] | Potency [11] | Potency [12] | outcome [13] | Potency [14] | Potency [16] | outcome [17] | Potency [19] | Potency [20]

OC[C@H]1O[C@@H](O[C@H]2[C@H](O)[C@@H](O)[C@H](O)O[C@@H]2CO)[C@H](O)[C@@H](O)[C@H]1O
inactive: outcome [1] | Potency [2] | Potency [3] | Potency [4] | Potency [5] | outcome [6] | Potency [7] | Potency [8] | Potency [9] | Potency [10] | Potency [11] | Potency [12] | outcome [13] | Potency [18] | Potency [14] | Potency [16] | outcome [17] | Potency [19] | Potency [20]

CCCOCCC
inactive: outcome [1] | Potency [2] | Potency [3] | Potency [4] | Potency [5] | outcome [6] | Potency [7] | Potency [8] | Potency [9] | Potency [10] | Potency [11] | Potency [12] | outcome [13] | Potency [14] | Potency [16] | outcome [17] | Potency [19] | Potency [20]

N#Cc1ccc(C(c2ccc(C#N)cc2)n2cncn2)cc1
inactive: outcome [1] | Potency [2] | Potency [3] | Potency [4] | Potency [5] | outcome [6] | Potency [7] | Potency [8] | Potency [9] | Potency [10] | Potency [11] | Potency [12] | outcome [13] | Potency [14] | outcome [15] | Potency [16] | outcome [17] | Potency [19] | Potency [20]

COc1ccc(S(=O)(=O)Nc2nnc(CC(C)C)s2)cc1
inactive: outcome [1] | Potency [2] | Potency [3] | Potency [4] | Potency [5] | outcome [6] | Potency [7] | Potency [8] | Potency [9] | Potency [10] | Potency [11] | Potency [12] | outcome [13] | Potency [14] | outcome [15] | Potency [16] | outcome [17] | Potency [19] | Potency [20]

COc1cc(N)c(Cl)cc1C(=O)NC1CCN(Cc2ccccc2)CC1
inactive: outcome [1] | Potency [2] | Potency [3] | Potency [4] | Potency [5] | outcome [6] | Potency [9] | Potency [10] | Potency [11] | Potency [12] | outcome [13] | Potency [14] | outcome [15] | Potency [16] | outcome [17] | Potency [19] | Potency [20]
active: Potency [7] 19 µM | Potency [8] 21.3 µM

C=O
inactive: outcome [1] | Potency [2] | Potency [3] | Potency [4] | Potency [5] | outcome [6] | Potency [7] | Potency [8] | Potency [9] | Potency [10] | Potency [11] | Potency [12] | outcome [13] | outcome [15] | outcome [17] | Potency [19] | Potency [20]

NC1=NCC2c3ccccc3Cc3ccccc3N12 (stereo not drawn)
inactive: outcome [1] | Potency [2] | Potency [3] | Potency [4] | Potency [5] | outcome [6] | Potency [7] | Potency [8] | Potency [9] | Potency [10] | Potency [11] | Potency [12] | outcome [13] | outcome [15] | Potency [16] | outcome [17] | Potency [19] | Potency [20]

C[C@@H](N)C(=O)O
inactive: outcome [1] | Potency [2] | Potency [3] | Potency [4] | Potency [5] | outcome [6] | Potency [7] | Potency [8] | Potency [9] | Potency [10] | Potency [12] | outcome [13] | Potency [18] | outcome [15] | outcome [17] | Potency [19] | Potency [20]

O=C(O)[C@@H]1CSCN1
inactive: outcome [1] | Potency [2] | Potency [3] | Potency [4] | Potency [5] | outcome [6] | Potency [7] | Potency [8] | Potency [9] | Potency [10] | Potency [11] | Potency [12] | outcome [13] | outcome [15] | Potency [16] | outcome [17] | Potency [19] | Potency [20]

O=C(Cl)c1cccc([N+](=O)[O-])c1
inactive: outcome [1] | Potency [2] | Potency [3] | Potency [4] | Potency [5] | outcome [6] | Potency [7] | Potency [8] | Potency [9] | Potency [10] | Potency [12] | outcome [13] | Potency [14] | outcome [17] | Potency [19] | Potency [20]

COc1ccccc1OCC(O)COC(N)=O (stereo not drawn)
inactive: outcome [1] | Potency [2] | Potency [3] | Potency [4] | Potency [5] | outcome [6] | Potency [7] | Potency [8] | Potency [9] | Potency [10] | Potency [12] | outcome [13] | Potency [14] | outcome [15] | outcome [17] | Potency [19] | Potency [20]
